Hits are enriched below; roughly 18% of the tested compounds scored in any of these assays.
HepG2 tox: qHTS for Inhibitors of TGF-b: Cytotox Counterscreen. 0.76% of 410,000 active. Potency, µM (titrated, usually from 46.1 µM), most hits filed as cytotoxic. HepG2 CAGA-GFP viability, ATP luminescence, 18 h
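HepG2 CAGA-GFP cells (1000/well, DMEM with 1% FBS) received compound, then TGF-beta at 500 pg/mL final, and were incubated 18 hours at 37 degrees C. Viability was read by CellTiter-Glo luminescence. Media-only wells were set as complete cell-killing and DMSO as no toxicity.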
IL-1B inflam inh: qHTS for Inhibitors of Inflammasome Signaling: IL-1-beta AlphaLISA Primary Screen. THP-1 LPS/ATP IL-1B secretion, AlphaLISA, 16 h; hits give low values. AID 743279, 2014. 4.7% of 360,000 active. activity change, % at 57.5 µM; in the data active = activity change below about -50%; inconclusive = mostly about -30% to -49%
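Secreted IL-1B measured by AlphaLISA bead assay after 16 h compound exposure of THP-1 cells; compounds (final up to 57.5 uM) added 1 h before LPS (250 ng/mL) and ATP (1.25 mM) stimulation; lower signal means less secretion.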
DT40 TDP1 no CPT: qHTS for Inhibitors of human tyrosyl-DNA phosphodiesterase 1 (TDP1): qHTS in cells in absence of CPT; Potency, µM (series often up to 46.2 µM), hits mostly inhibitors; 15% of 420,000 active; DT40 Tdp1-/- hTDP1 cells, no CPT, ATP luminescence, 48 h; note: nearly all actives have a fitted effect of over 55% in size
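Chicken DT40 Tdp1-/- cells complemented with human TDP1, screened without camptothecin (DMSO vehicle only), 400 cells/well. Compounds pin-transferred, cells incubated at 37 °C for at least 48 hr. Growth read as ATP-dependent luminescence (CellTiter-Glo, 30 min at RT).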
TDP1 cell CPT: qHTS for Inhibitors of human tyrosyl-DNA phosphodiesterase 1 (TDP1): qHTS in cells in presence of CPT | chicken DT40 Tdp1-/-;hTDP1 cells + 20 nM CPT, ATP luminescence, 48 h | Potency, µM (highest dose often 46.2 µM), usual class: inhibitors | 12% of 420,000 active | AID 686979, 2013; note: nearly all actives have a fitted effect of over 55% in size
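Cell growth measured by CellTiter-Glo luminescence after a minimum 48 h, 37 C compound exposure with 20 nM CPT in Tdp1-knockout DT40 cells stably expressing hTDP1, seeded 400/well; qHTS titration format.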
TDP1 block: qHTS Assay for Inhibitors of Tyrosyl-DNA Phosphodiesterase (TDP1); Tyrosyl-DNA phosphodiesterase 1 (Homo sapiens), Q9NUW8; recombinant TDP1, AlphaScreen DNA substrate cleavage; Potency, µM (series often up to 130 µM), most hits filed as inhibitors; 0.28% of 350,000 active; AID 485290, 2010; note: nearly all actives have a fitted effect of over 40% in size
Target sequence (Q9NUW8 whole entry, looked up): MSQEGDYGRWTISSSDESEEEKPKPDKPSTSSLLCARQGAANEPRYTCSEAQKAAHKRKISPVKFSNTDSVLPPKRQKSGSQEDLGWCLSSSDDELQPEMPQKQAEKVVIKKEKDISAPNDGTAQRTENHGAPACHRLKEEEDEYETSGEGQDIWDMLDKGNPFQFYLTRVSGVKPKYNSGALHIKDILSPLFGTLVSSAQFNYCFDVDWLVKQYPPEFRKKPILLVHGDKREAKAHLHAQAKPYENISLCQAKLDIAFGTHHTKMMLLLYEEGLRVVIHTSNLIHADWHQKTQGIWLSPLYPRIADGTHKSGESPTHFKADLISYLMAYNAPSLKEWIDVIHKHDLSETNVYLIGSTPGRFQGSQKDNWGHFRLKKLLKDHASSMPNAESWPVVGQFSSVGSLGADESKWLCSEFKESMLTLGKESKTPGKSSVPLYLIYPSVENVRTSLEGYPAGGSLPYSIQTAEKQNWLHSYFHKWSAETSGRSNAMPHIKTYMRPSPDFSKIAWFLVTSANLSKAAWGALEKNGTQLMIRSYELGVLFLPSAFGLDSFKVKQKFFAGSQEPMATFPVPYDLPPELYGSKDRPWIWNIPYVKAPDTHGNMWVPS
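AlphaScreen read-out: signal falls as enzyme removes the 3' tyrosine-FITC from a 5'-biotinylated DNA oligo (15 nM, 5 min, RT). Enzyme was E. coli-made recombinant Tdp1 at 1 nM, exposed to compound for 15 min beforehand; beads 10 ug/ml, 10 min.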
TGFb inhibitor: qHTS for Inhibitors of TGF-b; Potency, µM (series often up to 46.1 µM), most hits filed as inhibitors; HepG2 CAGA-GFP TGF-b/SMAD3 reporter, GFP fluorescence, 18 h; TGF-beta stimulated, 500 pg/mL final; 1.2% of 410,000 active; note: nearly all actives have a fitted effect of over 65% in size
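Inhibition was scored as loss of TGF-beta-induced (500 pg/mL final, 18 hours, 37 degrees C) GFP in HEPG2 cells carrying a CAGA-GFP reporter, in DMEM with 1% FBS. Well GFP was summed per cell; Activity was normalised to unstimulated and stimulated DMSO wells, then concentration-response fitting.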
Large screens that a line does not name were inactive; ! = not active in a repeat. Unless noted, calls come from the whole dose curve; as a rule, active = well fitted curve in the direction sought with a large enough effect; inconclusive = small, poorly fitted or top-dose-only effect, or another doubt; inactive = no such curve, though single readings can be large; an effect the other way counts as inactive or inconclusive.

Cc1ccc(CCNC(=O)c2c(C)nn(-c3ccc(F)cc3)c2-n2cccc2)cc1	TGFb inhibitor inconclusive (no result: IL-1B inflam inh, DT40 TDP1 no CPT, TDP1 cell CPT)
Cc1c(Cl)cnc(NC(=O)COC(=O)C2CC3CCCC(C2)C3=O)c1Cl (stereo not given)	none
COC(=O)CN1C(C)=Nc2ccc(C)cc2C1c1ccccc1 (stereo not given)	IL-1B inflam inh -53
O=C(c1ccccc1)C(CCC(CN1CCOCC1)C(=O)c1ccccc1)CN1CCOCC1 (stereo not given)	IL-1B inflam inh -118, DT40 TDP1 no CPT 1.5µM, TDP1 cell CPT 0.73µM, TGFb inhibitor inconclusive
COc1ccc(CNCCCn2cnc3c(SC)ncnc32)cc1	none (no result: TDP1 block)
COc1ccccc1C1CN(Cc2cccnc2)Cc2ccccc2O1 (stereo not given)	none (no result: HepG2 tox, IL-1B inflam inh, TDP1 block, TGFb inhibitor)
COc1ccc(C(=O)NC2CC(C)(C)NC(C)(C)C2)cc1S(=O)(=O)N1CCOCC1	none (no result: TDP1 block)
CCc1ccccc1Nc1nn2c(=O)c3ccc(C(=O)NCCC4=CCCCC4)cc3nc2s1	DT40 TDP1 no CPT 15µM, TDP1 cell CPT 16µM (no result: IL-1B inflam inh)
COc1ccc(C(=O)c2ccc(Cl)cc2)c2ccccc12	DT40 TDP1 no CPT inconclusive, TDP1 cell CPT inconclusive
O=C(Oc1ccc(Cl)c2cccnc12)c1cccc([N+](=O)[O-])c1	DT40 TDP1 no CPT 0.92µM, TDP1 cell CPT 1.3µM, TGFb inhibitor 14µM
Cc1cc(-c2ccc(C)c(S(=O)(=O)N(C(C)C)C3CCCCC3)c2)on1	DT40 TDP1 no CPT inconclusive, TDP1 cell CPT 20.6µM (no result: IL-1B inflam inh)
O=C(c1ccc(Cl)c([N+](=O)[O-])c1)N(Cc1ccc(Cl)cc1)C1CCS(=O)(=O)C1 (stereo not given)	IL-1B inflam inh -88, DT40 TDP1 no CPT 23µM, TDP1 cell CPT inconclusive, TGFb inhibitor inconclusive
COc1cccc(CS(=O)(=O)c2nnnn2CC(C)C)c1	none (no result: HepG2 tox, IL-1B inflam inh, DT40 TDP1 no CPT, TDP1 cell CPT, TGFb inhibitor)
COc1ccc(-c2noc(C3CCCN(C(=O)c4cccc(F)c4)C3)n2)cc1 (stereo not given)	IL-1B inflam inh -69, DT40 TDP1 no CPT 18µM (no result: TDP1 block)
CCOC(=O)c1ccc(NC(=O)c2cccc(S(=O)(=O)N3CCOCC3)c2)cc1	DT40 TDP1 no CPT 12µM, TDP1 cell CPT inconclusive
O=C(C[n+]1ccccc1Cl)c1ccc(O)c(O)c1	none (no result: IL-1B inflam inh, TDP1 block)
COc1ccc(CCC(=O)Nc2ncc(C)s2)cc1OC	none (no result: TDP1 block)
O=C(Cc1ccccc1)NCc1ccc2c(c1)OCO2	none
COc1ccc(C(=O)N(c2ccc(OC)cc2)S(=O)(=O)c2cccs2)cc1	DT40 TDP1 no CPT inconclusive, TDP1 cell CPT inconclusive
CCCCOc1cc(NCc2ccccc2)c2ncn(C(C)C)c2c1	DT40 TDP1 no CPT 21µM, TDP1 cell CPT 23µM, TGFb inhibitor 18µM
COc1ccc(Cn2nnnc2C(CC(C)C)N2CCN(c3ccccc3)CC2)cc1 (stereo not given)	DT40 TDP1 no CPT 15µM, TDP1 cell CPT 18µM
CCOC(=O)C(=CNc1ccc(O)c(C(=O)OC)c1)C(=O)OCC	TDP1 cell CPT inconclusive (no result: TDP1 block)
COC(=O)CCC(C)C1CCC2C3CC[C@H]4CC(O)CC[C@@]4(C)C3CC(O)[C@]12C (stereo not given in full)	DT40 TDP1 no CPT inconclusive (no result: HepG2 tox, IL-1B inflam inh, TGFb inhibitor)
Cc1cc(C)cc(C(O)c2ncc(-c3ccc(C(F)(F)F)cc3)[nH]2)c1 (stereo not given)	DT40 TDP1 no CPT 16µM, TDP1 cell CPT inconclusive, TGFb inhibitor inconclusive (no result: TDP1 block)
CCOC(=O)C1=C(N)OC2=C(C(=O)CC(C)C2)C1c1cccnc1 (stereo not given)	none
Fc1ccc(OCCn2cnc(Cl)c2Cl)cc1	none
O=C(Nc1ccc(N2CCCCCC2)cc1)c1cccc(S(=O)(=O)N2CCOCC2)c1	DT40 TDP1 no CPT 4.1µM, TDP1 cell CPT 7.3µM
CC(=O)NC(c1ccccc1)c1nc(-c2cnc3ccccc3c2)cs1 (stereo not given)	DT40 TDP1 no CPT 21µM, TDP1 cell CPT 12µM (no result: TDP1 block)
COc1ccc(CN([C@H](C)CO)S(=O)(=O)N(Cc2ccccc2)[C@H](CO)C(C)C)cc1	DT40 TDP1 no CPT 16µM, TDP1 cell CPT 35µM
O=C1c2cc(O)cc(O)c2OC[C@@H]1c1ccc(O)c(O)c1	none (no result: HepG2 tox, IL-1B inflam inh, DT40 TDP1 no CPT, TDP1 cell CPT, TGFb inhibitor)
CNC(=O)c1[nH]cnc1C(=O)NCC(=O)OCc1ccccc1	none (no result: TDP1 block)
CC(C)C[C@@H](CO)N(Cc1ccccc1)S(=O)(=O)N(Cc1ccccc1)[C@H](CO)CC(C)C	IL-1B inflam inh -79, DT40 TDP1 no CPT 13µM, TDP1 cell CPT 13µM, TGFb inhibitor 11µM!
O=C(Nn1cc(C(=O)Nc2ccccc2F)c2ccccc2c1=O)c1cnccn1	DT40 TDP1 no CPT inconclusive, TDP1 cell CPT inconclusive
COC(=O)C1=C(C)NC(=O)CC1c1ccccc1 (stereo not given)	none
C/C(=N\NC(=O)c1cc(-c2cccnc2)nc2ccccc12)c1ccccc1O	DT40 TDP1 no CPT 3.7µM, TDP1 cell CPT 4.6µM
Cc1ccc(Sc2ncccc2C(N)=O)cc1	none (no result: TDP1 block)
COc1ccc(C(=O)c2cn(CC(=O)Nc3cc(C)ccc3C)c3nc(C)ccc3c2=O)cc1	none (no result: IL-1B inflam inh)
Cc1ccc2ccc3cc(C(=O)N4CCN(c5ccccc5F)CC4)nc3c2[nH]1	DT40 TDP1 no CPT 16.4µM, TDP1 cell CPT inconclusive (no result: IL-1B inflam inh)
CCCCn1c(=O)c(CCC(=O)OCC(=O)NC(=O)NCCOC)nc2ccccc21	none
COc1ccc2c(-c3cc4ccc(OCc5ccc(F)cc5)cc4oc3=O)cc(=O)oc2c1	DT40 TDP1 no CPT 12µM, TDP1 cell CPT 7.3µM
O=C(Cc1ccccc1F)Nc1ccc(SC(F)F)cc1	IL-1B inflam inh -55, DT40 TDP1 no CPT inconclusive, TDP1 cell CPT inconclusive
